Here are results for 13 compounds from PubChem BioAssay AID624059 (National Center for Advancing Translational Sciences (NCATS), 2012).

Activity calls are given as the source filed them. Where a call stands in place of a potency, no number is given. Calls follow the shape of the dose curve; as a rule, active = well fitted curve in the direction sought with a large enough effect; inactive = no such curve, though single readings can be large or run the other way.

The experiment can be described thus: qHTS for Inhibitors of Mutant Isocitrate Dehydrogenase 1 (IDH1): U87 Cytotoxicity Assay for Probe SAR. The conditions noted are these: U87MG-IDH1 R132H viability, CellTiter-Glo luminescence, 72 h; series mostly up to 22.1 µM. An excerpt: Malignant glioblastomas (WHO grade IV), including primary and secondary glioblastomas, are among the most lethal with a median survival of one year, and unfortunately they are also the most prevalent type of brain tumors. By and large the standard of care of gliomas remains the use of the oral alkylating agent temozolomide and radiotherapy following surgical tumor resection. There is an urgent unmet medical need for novel therapeutics for gliomas. IDH mutations occur in up to 70% of grade II-IV secondary glioblastomas, and IDH1 R132H is the most prevalent mutation. […] Wild-type (WT) IDH1 catalyzes the conversion of isocitrate to -ketoglutarate with the concomitant reduction of NADP+ to NADPH. In contrast, IDH1 R132H catalyzes the conversion of alpha-ketoglutarate to 2-hydroxyglutarate (2-HG) with the concomitant oxidation of NADPH to NADP+ [5]. Recently, a second significant advancement for the field was the finding that IDH is an oncogene, and that its metabolic product 2-HG may contribute to the pathogenesis of IDH-mutated cancers. […] Although this link to cancer is tantalizing, the direct evidence of how 2-HG drives pathogenesis of gliomas and AML remains a subject of further research. The goal of this cell assay is to identify whether the small-molecule inhibitors of IDH1 R132H are cytotoxic in U87MG-IDH1 R132H cells. Compounds were screened as concentration-titration series that ranged from 50 microM to 14 nM. NIH Molecular Libraries Probe Production Network [MLPCN] NIH Chemical Genomics Center [NCGC] MLSCN Grant: R03 DA032129 PI Name: Dr. Lenny Dang
Cells were dispensed into 96-well black solid bottom plates at 2500 cells/well (RPMI medium with 10% FBS). The plates were incubated overnight at 37 °C and 5% CO2. The media was aspirated off and fresh media (RPMI and 10% FBS) with compounds in 7-point dose response was added. The plates were incubated for 48 hours at 37 °C and 5% CO2. From each well 100 microL was removed and used for LC-MS analysis to quantitate the amount of 2-HG product. The remaining cells/media were incubated for 24 additional hours at which point 100 uL of Cell Titer Glo (Promega) was added. The plates were shaken for 10 minutes and then incubated at room temperature for 20 minutes. The luminescence was read on the ViewLux in end-point mode (0.5 sec). Concentration-response curves were fitted to the signals arising from the resulting selective ion monitoring. The concentration-response curves were then classified based on curve quality (r2), response magnitude and degree of measured activity, and compounds were subsequently categorized based on their curve class. […] Keywords: Isocitrate dehydrogenase, IDH1, IDH1 R132H, 2-HG, 2-hydroxyglutarate, AML, glioma, MLSMR, MLPCN, NIH Roadmap, qHTS, NCGC
In the case of `Cc1ccccc1C(C(=O)NC1CCCC1)N(C(=O)Cc1cccs1)c1ccccc1F` (stereo not drawn), the Potency entry is “inactive”.
Consider `COc1cccc(N(C(=O)Cc2cccs2)C(C(=O)NC2CCCC2)c2ccccc2)c1` (stereo not drawn), for which the Potency result was “inactive”.
For `O=C(NC1CCCC1)C(c1ccccc1)N(C(=O)Cc1cccs1)c1cccc(F)c1` (stereo not drawn), the Potency result is “inactive”.
For the compound `Cc1ccccc1C(C(=O)NC1CCCC1)N(C(=O)Cc1cccs1)c1cccc(F)c1` (stereo not drawn), the Potency entry was “inactive”.
For the compound `COc1ccc(N(C(=O)Cn2cnc3ccccc32)C(C(=O)NC2CCCCC2)c2ccccc2)cc1` (stereo not drawn), the Potency entry was “inactive”.
In the case of `Cc1ccccc1C(C(=O)NC1CCCC1)N(C(=O)Cn1cnc2ccccc21)c1cccc(F)c1` (stereo not drawn), the Potency entry was “inactive”.
Turning to `COc1cccc(C(C(=O)NC2CCCCC2)N(C(=O)c2cccs2)c2ccc3c(c2)OCO3)c1` (stereo not drawn), the Potency result is “inactive”.
With `Cc1ccccc1C(C(=O)NC1CCCCC1)N(C(=O)c1ccccn1)c1cccc(F)c1` (stereo not drawn), the Potency was 11.8 µM (active).
The entry for `Cc1ccccc1C(C(=O)NC(C)(C)C)N(C(=O)Cc1cccs1)c1cccc(F)c1` (stereo not drawn) is “inactive”.
In the case of `Cc1ccccc1C(C(=O)NC1CCCCC1)N(C(=O)Cc1cccs1)c1cccc(F)c1` (stereo not drawn), the Potency result is “inactive”.
Turning to `Cc1nc(C)c(C(=O)N(c2cccc(F)c2)C(C(=O)NC2CCCCC2)c2ccccc2)s1` (stereo not drawn), the Potency result is “inactive”.
Take `COc1ccc(N(C(=O)C2COc3ccccc3O2)C(C(=O)NC2CCCCC2)c2ccccc2)cc1OC` (stereo not drawn): the Potency result was “inactive”.
For `Cc1ccccc1C(C(=O)NC1CCCCC1)N(C(=O)CNS(=O)(=O)c1ccccc1)c1cccc(F)c1` (stereo not drawn), the Potency was 10.1 µM (active).
